For assay [1], the target named is T1, Tyrosine-protein kinase ITK/TSK (Homo sapiens) (UniProt Q08881).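 Also: values are mean percent inhibition of ITK from the GSK PKIS screen.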
T1 sequence (whole entry): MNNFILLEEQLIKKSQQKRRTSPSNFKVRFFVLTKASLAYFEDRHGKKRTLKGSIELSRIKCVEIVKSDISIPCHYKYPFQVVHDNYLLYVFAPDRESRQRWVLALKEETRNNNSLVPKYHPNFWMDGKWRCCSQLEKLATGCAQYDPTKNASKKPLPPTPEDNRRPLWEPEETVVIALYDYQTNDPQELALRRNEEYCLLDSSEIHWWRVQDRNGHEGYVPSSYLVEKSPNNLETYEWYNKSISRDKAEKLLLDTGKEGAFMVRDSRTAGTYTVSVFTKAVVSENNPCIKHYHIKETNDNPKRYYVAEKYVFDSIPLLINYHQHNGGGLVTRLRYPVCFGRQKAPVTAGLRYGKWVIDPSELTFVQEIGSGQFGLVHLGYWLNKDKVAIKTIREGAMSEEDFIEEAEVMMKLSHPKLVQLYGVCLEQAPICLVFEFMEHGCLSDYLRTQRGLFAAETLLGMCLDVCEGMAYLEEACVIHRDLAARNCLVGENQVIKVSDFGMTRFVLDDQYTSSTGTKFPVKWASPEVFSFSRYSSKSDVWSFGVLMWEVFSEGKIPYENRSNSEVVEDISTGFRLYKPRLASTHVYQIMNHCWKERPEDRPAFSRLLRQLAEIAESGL
The settings on record: at 1 µM.

Assay [2] addresses Tyrosine-protein kinase JAK1 (Homo sapiens) (UniProt P23458). Particulars: at 0.1 µM.
For assay [3] the target is unchanged. The settings on record: at 1 µM.
The target in assay [4] is Tyrosine-protein kinase JAK2 (Homo sapiens) (UniProt O60674). Particulars: at 0.1 µM.
The target is the same in assay [5]. The settings on record: at 1 µM.
The target of assay [6] is T2, Tyrosine-protein kinase JAK3 (Homo sapiens) (UniProt P52333).
T2 sequence (whole entry): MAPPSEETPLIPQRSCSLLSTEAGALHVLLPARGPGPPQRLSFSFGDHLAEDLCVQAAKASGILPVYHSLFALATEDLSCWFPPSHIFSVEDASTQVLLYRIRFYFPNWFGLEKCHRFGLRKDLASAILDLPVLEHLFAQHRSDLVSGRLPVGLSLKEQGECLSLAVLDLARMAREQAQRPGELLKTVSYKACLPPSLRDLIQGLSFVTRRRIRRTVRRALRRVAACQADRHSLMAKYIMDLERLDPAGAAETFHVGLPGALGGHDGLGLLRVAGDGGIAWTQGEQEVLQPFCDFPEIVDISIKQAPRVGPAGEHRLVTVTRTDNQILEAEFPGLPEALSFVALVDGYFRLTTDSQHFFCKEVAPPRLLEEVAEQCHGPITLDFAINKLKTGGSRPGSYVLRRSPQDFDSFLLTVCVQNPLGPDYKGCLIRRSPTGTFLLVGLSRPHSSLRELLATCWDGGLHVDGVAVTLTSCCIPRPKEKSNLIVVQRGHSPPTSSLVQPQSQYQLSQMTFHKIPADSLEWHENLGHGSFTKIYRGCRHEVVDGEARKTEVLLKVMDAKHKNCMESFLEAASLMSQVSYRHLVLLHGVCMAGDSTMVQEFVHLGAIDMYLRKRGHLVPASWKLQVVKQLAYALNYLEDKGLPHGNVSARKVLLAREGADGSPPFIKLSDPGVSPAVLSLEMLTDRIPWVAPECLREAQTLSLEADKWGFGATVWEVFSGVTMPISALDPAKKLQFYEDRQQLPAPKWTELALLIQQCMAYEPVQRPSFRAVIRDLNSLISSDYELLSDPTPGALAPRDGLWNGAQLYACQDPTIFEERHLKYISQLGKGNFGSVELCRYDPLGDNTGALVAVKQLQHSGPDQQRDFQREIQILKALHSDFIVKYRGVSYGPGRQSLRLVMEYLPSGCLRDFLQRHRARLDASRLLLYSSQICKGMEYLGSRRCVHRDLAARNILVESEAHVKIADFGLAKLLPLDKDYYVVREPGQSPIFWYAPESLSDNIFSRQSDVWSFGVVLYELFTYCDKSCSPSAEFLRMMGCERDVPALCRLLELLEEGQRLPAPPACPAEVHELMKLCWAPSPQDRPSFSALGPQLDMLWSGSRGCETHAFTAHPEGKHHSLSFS
The settings on record: at 0.1 µM.

Assay [7] concerns the target T2, Tyrosine-protein kinase JAK3 (Homo sapiens). The settings on record: at 1 µM.
Assay [8] has as its target Vascular endothelial growth factor receptor 2 (Homo sapiens) (UniProt P35968). The settings on record: at 0.1 µM.
Assay [9] has the same target. Particulars: at 1 µM.
Assay [10] concerns the target Mast/stem cell growth factor receptor Kit (Homo sapiens) (UniProt P10721). Particulars: at 0.1 µM.
Assay [11] shares this target. The settings on record: at 1 µM.
The subject of assay [12] is Mast/stem cell growth factor receptor Kit (Homo sapiens), P10721 [D816V]. The settings on record: at 0.1 µM.
Assay [13] has the same test system. The settings on record: at 1 µM.
The test system of assay [14] is Mast/stem cell growth factor receptor Kit (Homo sapiens), P10721 [T670I]. Particulars: at 0.1 µM.
Assay [15] shares this test system. The settings on record: at 1 µM.
Assay [16] has as its system Mast/stem cell growth factor receptor Kit (Homo sapiens), P10721 [V560G]. Particulars: at 0.1 µM.
The test system is the same in assay [17]. The settings on record: at 1 µM.
Assay [18] deals with Tyrosine-protein kinase Lck (Homo sapiens) (UniProt P06239). The settings on record: at 0.1 µM.
Assay [19] has the same target. The settings on record: at 1 µM.
Assay [20] deals with Leukocyte tyrosine kinase receptor (Homo sapiens) (UniProt P29376). The settings on record: at 0.1 µM.

SMILES strings stand for the structures. “And” between values parts separate entries of the source, which are not always exact repeats. Equal values may be shown once.

Sequence of Mast/stem cell growth factor receptor Kit (Homo sapiens), P10721 [T670I] (P10721 whole entry T670I): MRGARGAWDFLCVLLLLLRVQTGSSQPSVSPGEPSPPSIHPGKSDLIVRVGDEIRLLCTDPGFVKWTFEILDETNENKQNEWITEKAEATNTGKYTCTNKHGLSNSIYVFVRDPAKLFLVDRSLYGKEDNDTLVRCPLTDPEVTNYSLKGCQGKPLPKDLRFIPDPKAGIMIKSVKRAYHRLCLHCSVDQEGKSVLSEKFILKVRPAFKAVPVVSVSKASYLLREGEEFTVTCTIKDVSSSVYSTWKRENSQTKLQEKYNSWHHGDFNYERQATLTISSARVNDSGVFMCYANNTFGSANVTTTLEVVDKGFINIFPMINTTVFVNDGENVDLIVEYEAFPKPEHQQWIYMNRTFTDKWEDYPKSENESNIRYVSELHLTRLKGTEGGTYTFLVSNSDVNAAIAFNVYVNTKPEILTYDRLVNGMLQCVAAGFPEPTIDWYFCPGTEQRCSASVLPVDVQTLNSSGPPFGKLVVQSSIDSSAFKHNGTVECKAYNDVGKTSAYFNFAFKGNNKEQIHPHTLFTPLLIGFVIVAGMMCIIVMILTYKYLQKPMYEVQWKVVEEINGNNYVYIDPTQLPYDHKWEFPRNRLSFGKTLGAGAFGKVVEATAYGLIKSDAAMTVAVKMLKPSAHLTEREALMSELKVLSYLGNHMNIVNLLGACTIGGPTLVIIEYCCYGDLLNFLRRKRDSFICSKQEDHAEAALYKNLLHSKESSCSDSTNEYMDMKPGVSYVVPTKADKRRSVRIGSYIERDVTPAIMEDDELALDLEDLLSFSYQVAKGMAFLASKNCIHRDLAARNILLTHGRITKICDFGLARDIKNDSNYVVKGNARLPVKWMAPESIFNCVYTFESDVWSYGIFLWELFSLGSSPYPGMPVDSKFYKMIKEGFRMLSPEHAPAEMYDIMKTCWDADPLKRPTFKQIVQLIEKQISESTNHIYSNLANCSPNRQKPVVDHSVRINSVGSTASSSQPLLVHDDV
Sequence of Mast/stem cell growth factor receptor Kit (Homo sapiens) (P10721 whole entry): as the sequence (P10721 whole entry T670I) above, with I670T counted along it
Sequence of Tyrosine-protein kinase Lck (Homo sapiens) (P06239 2-509 limits assumed): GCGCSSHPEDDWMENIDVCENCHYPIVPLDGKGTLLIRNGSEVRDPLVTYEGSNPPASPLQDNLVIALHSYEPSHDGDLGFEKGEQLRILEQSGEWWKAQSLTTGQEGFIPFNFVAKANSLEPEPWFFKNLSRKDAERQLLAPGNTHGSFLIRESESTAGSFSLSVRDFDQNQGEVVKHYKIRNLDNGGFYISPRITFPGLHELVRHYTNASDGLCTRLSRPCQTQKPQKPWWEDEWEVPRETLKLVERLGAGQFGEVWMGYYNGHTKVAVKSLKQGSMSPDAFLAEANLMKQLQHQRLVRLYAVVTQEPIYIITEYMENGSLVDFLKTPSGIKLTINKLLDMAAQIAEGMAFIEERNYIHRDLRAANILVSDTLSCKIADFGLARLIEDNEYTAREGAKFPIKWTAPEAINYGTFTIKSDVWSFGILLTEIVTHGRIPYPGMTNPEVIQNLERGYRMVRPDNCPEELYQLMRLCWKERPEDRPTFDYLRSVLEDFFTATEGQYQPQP
Sequence of Tyrosine-protein kinase JAK1 (Homo sapiens) (P23458 whole entry): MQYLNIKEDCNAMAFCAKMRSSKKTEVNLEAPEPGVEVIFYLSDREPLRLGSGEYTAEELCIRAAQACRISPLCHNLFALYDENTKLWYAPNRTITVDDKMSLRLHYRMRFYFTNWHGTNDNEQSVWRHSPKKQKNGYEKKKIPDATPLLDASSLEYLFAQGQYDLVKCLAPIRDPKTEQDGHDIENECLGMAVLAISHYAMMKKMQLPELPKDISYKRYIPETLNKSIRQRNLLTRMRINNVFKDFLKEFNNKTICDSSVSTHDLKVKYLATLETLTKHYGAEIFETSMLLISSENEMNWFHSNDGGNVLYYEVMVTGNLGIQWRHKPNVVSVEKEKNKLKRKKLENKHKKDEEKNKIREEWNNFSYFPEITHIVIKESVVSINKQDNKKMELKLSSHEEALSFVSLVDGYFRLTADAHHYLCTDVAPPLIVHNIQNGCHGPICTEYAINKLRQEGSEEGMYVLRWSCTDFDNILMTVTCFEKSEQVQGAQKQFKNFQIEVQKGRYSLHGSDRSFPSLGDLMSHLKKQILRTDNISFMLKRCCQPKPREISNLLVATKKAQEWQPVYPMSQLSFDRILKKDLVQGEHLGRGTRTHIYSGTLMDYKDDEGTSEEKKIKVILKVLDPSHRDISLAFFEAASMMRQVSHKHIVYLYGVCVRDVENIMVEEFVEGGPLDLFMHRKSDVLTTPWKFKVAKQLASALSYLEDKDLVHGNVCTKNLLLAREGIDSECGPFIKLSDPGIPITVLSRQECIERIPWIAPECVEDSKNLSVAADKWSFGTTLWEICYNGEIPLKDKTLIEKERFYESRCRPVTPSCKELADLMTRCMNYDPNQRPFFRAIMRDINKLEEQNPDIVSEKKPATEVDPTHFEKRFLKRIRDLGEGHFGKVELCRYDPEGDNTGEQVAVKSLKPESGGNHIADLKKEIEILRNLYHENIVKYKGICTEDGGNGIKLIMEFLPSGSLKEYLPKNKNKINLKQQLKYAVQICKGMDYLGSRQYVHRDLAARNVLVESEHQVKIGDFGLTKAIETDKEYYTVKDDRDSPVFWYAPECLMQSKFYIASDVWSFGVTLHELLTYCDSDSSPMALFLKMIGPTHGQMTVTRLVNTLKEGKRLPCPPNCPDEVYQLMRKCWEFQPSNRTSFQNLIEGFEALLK
Sequence of Mast/stem cell growth factor receptor Kit (Homo sapiens), P10721 [D816V] (P10721 whole entry D816V): as the sequence (P10721 whole entry T670I) above, with I670T, D816V counted along it
Sequence of Tyrosine-protein kinase JAK2 (Homo sapiens) (O60674 whole entry): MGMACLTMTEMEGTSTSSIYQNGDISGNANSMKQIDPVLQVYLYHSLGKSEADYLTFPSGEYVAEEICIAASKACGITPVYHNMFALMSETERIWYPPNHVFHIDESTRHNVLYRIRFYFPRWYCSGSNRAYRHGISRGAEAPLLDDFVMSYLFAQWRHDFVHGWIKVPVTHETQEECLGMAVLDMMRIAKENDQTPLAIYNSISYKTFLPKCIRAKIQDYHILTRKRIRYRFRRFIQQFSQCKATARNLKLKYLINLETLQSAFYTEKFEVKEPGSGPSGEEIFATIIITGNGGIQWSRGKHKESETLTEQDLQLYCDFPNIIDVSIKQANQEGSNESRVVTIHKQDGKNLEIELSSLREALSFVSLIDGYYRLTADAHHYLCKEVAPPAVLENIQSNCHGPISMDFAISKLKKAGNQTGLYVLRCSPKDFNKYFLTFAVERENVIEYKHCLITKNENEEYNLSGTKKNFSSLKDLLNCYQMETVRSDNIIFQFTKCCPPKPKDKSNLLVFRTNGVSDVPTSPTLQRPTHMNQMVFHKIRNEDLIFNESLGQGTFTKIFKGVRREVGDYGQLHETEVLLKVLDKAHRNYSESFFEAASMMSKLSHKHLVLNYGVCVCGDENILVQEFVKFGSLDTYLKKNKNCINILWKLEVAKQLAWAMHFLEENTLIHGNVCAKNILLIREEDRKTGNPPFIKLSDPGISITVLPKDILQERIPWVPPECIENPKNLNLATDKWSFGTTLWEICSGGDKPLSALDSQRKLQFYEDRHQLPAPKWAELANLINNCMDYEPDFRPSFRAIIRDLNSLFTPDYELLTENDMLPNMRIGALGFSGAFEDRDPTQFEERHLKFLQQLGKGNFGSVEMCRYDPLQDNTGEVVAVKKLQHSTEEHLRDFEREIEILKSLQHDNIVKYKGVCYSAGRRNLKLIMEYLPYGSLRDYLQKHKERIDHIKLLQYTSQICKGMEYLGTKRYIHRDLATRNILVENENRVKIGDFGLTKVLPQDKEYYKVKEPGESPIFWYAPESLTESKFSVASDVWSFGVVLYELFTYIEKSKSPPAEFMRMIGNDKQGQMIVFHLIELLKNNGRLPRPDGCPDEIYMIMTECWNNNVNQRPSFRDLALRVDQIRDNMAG
Sequence of Mast/stem cell growth factor receptor Kit (Homo sapiens), P10721 [V560G] (P10721 whole entry V560G): as the sequence (P10721 whole entry T670I) above, with V560G, I670T counted along it
Sequence of Leukocyte tyrosine kinase receptor (Homo sapiens) (P29376 whole entry): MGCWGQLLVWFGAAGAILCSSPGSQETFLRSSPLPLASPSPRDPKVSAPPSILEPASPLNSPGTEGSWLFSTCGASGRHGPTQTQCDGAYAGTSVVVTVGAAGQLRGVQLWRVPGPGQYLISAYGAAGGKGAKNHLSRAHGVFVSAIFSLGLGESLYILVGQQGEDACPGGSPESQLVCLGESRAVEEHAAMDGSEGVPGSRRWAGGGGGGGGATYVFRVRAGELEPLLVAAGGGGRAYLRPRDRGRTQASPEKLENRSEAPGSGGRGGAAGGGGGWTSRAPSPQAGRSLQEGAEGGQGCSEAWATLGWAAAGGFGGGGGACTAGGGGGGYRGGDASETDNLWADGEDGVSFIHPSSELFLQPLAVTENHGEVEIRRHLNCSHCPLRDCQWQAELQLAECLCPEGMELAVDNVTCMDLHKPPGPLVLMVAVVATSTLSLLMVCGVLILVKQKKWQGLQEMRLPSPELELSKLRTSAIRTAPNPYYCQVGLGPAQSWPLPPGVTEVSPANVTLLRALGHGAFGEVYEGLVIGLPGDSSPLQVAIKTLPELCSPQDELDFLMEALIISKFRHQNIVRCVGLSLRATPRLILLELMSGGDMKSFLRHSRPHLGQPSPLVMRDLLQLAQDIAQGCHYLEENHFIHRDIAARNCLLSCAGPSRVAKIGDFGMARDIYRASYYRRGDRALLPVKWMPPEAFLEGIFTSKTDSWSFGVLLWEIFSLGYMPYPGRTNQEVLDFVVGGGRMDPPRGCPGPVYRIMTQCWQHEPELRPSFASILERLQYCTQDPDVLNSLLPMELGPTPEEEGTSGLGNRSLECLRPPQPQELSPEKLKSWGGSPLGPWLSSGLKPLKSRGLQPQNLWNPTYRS

Turning to `CCOc1ccc2c(-c3ccnc(Nc4cc(OC)cc(C(F)(F)F)c4)n3)cnn2n1`, the inhibition in [1] is 1.63%; in assay [2] it was -2.13%; in assay [3], 6.23%; in assay [4] it was 1.22%; in assay [5] it was 5.38%; in assay [6], 0.66%. Further, the inhibition in assay [7] was 9.24%; in assay [8], 4.19%; in assay [9], 19.1%; in assay [10] it was 7.32%; in [11], 56.5%; in assay [12], -2.22%. The inhibition in [13] turned out to be 2.86%; in assay [14], 1.55%; in assay [15], 14.5%; in [16] it was 2.02%; in [17], 5.97%; in assay [18], 1.12%. Besides, the inhibition in assay [19] was found to be 4.52%; in assay [20], 0.61%.

Consider `O=C(Nc1n[nH]c2nnc(-c3cccnc3)cc12)C1CC1`, for which the inhibition is 2.49% in assay [1]; 1.49% in assay [2]; 2.85% in [3]; -0.35% in assay [4]; 0.3% in [5]; -0.15% in [6]. The inhibition was 0.02% in assay [7]; -0.85% in assay [8]; 2.5% in [9]; 1.26% in assay [10]; 2.59% in assay [11]; -1.93% in [12]. The inhibition is 1.15% in assay [13]; -0.12% in assay [14]; 0.35% in [15]; 2.26% in [16]; 1.71% in [17]; 1.03% in assay [18]. The inhibition worked out at 3.69% in assay [19] and 1.26% in [20].

Turning to `CC1(C)CC(n2cnc(-c3ccc(F)cc3)c2-c2ccnc(N)n2)CC(C)(C)N1`, the inhibition in assay [1] was 0.97%; in assay [2], -2.83%; in assay [3], 1.68%; in [4], 0.57%; in assay [5], -0.41%; in [6] it was -0.01%. Also, the inhibition is -0.6% in assay [7]; -0.9% in [8]; 5.32% in assay [9]; -0.71% in assay [10]; 2.82% in assay [11]; -0.86% in assay [12]. For the same compound, the inhibition in [13] was -3.56%; in assay [14], 2.5%; in assay [15], 1.11%; in [16], 1.03%; in assay [17], -0.87%; in assay [18], -0.02%. Moreover, the inhibition in [19] was 6.94%; in assay [20], 1.09%.

As to `Cc1cc(O)cc(C)c1/C=C/c1cncc(C(=O)OC(C)(C)C)c1`, the inhibition in assay [1] was 2.71%; in [2] it was 1.99%; in [3] it was 7.09%; in [4], 1.65%; in [5], 3.69%; in [6], 0.72%. In addition, the inhibition in assay [7] was found to be 6.16%; in [8], 4.17%; in assay [9], 6%; in [10], 38.3%; in [11], 85.7%; in assay [12] it was 1.84%. Besides, the inhibition in assay [13] is -1.16%; in assay [14] it was 4.32%; in assay [15], 2.87%; in assay [16], 2.94%; in [17], 18.4%; in assay [18] it was 4.23%. The values for the inhibition in assay [19] and in [20] were 26.8% and 2.71%, respectively.

For `CN1CCC(C(=O)Nc2n[nH]c3nc(-c4ccc(O)cc4)c(Br)cc23)CC1`, the inhibition in [1] is -1.94% and 1.71%; in [2] it was 2.37% and 1.02%; in assay [3], 19.7% and 3.43%; in [4], 1.01% and -0.3%; in assay [5] it was 1.49% and 1.42%; in [6], -3.69% and -1.35%. Moreover, the inhibition in assay [7] is -2.24% and 0.59%; in assay [8], 7.52% and 6.12%; in assay [9], 24.5% and 23.2%; in assay [10], 3.81% and 2.92%; in assay [11] it was 12.5% and 9.42%; in assay [12] it was 4.08% and -0.48%. In addition, the inhibition is 5.39% and 3.49% in assay [13]; 2.44% and 0.42% in [14]; 4.98% and 0.1% in assay [15]; -0.43% and 0.93% in assay [16]; 0.37% and -0.64% in [17]; -0.45% and 3.18% in [18]. The inhibition in [19] was 7.96% and 12.4%; in assay [20], 11.7% and 9.83%.

With `CNC(=O)c1ncccc1Nc1nc(Nc2cc3c(cc2OC)CCCN3C(=O)CN(C)C)nc2[nH]ccc12`, the inhibition in assay [1] was 2.8%; in assay [2], 4.62%; in assay [3], -0.74%; in assay [4], 1.24%; in assay [5], 1.63%; in [6], 2.81%. Also, the inhibition was determined as 0.89% in assay [7]; 4.97% in [8]; 5.02% in [9]; 5.24% in [10]; 3.44% in [11]; 1.27% in assay [12]. Further, the inhibition is 4.76% in assay [13]; 3.12% in assay [14]; 1.68% in [15]; -0.63% in [16]; 0.67% in assay [17]; 2.48% in assay [18]. Further, the inhibition in [19] worked out at 4.71%; in [20], 86.9%.

`CCN1CCC(C(=O)Nc2n[nH]c3nnc(-c4cccc(F)c4F)cc23)CC1`: the inhibition in assay [1] is 0.88%; in [2] it was 1.68%; in assay [3], -1.21%; in assay [4], -0.5%; in [5] it was -0.03%; in assay [6] it was 0.12%. Also, the inhibition in [7] is 1.09%; in assay [8], 1.67%; in assay [9], 4.26%; in assay [10], 1.8%; in [11], 2.87%; in [12] it was -0.19%. In addition, the inhibition is -1.53% in [13]; 3.1% in [14]; -0.26% in [15]; 0.02% in [16]; 3.46% in assay [17]; -0.07% in [18]. Besides, the inhibition in assay [19] is 2.23%; in assay [20], -0.09%.

For orientation: inhibition means the drop in the measured response relative to a control, in per cent.
